According to PubChem BioAssay AID1508600 (Functional Genomics Laboratory (NCATS/FGL), 2020):
The whole screen tested about 53,000 sequences, of which about 3,700 (7%) were called active. This excerpt belongs to a sample that is enriched for actives. Values without a mark were called inactive.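 Rule for the calls: active = gene knockdowns whose robust z-score for IL-1 alpha signal is at least 2 or at most -2, so actives lie on both sides; inactive = the rest.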

Test: Components of the Cytosolic LPS Sensing Pathway: Gene Identification via Genome-wide siRNA Screen;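 note: robust z of the log signal after scaling to non-targeting control siRNA wells of the plate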
Settings: RAW264.7 macrophages, IL-1a HTRF, actives lie on both sides, screened at 100 nM (by protocol), cells primed 5 h with Pam3CSK4 first
Procedure, shortened: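 Using IL-1a HTRF as read-out, the screen measured release from RAW264.7 cells after 48h siRNA knockdown (100 nM), 5 h Pam3CSK4 priming and 24 h cytosolic LipidA. Values were expressed relative to negative-control wells as robust z-scores.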

| Sequence | z-score |
| --- | --- |
| GGCUAAACUGAAGGAAUUCTT against Fkbp10 | 0.875 |
| GGGUAUUAAAACCUCACUUTT against 4931406H21Rik | -2.58 (active) |
| GGCCUACCUAUAGAAAUGATT against Pgap1 | 0.208 |
| GGGAUUUUCAGGGAGAUUUTT against Plekho1 | 1.46 |
| GGUGCUGAAUUUGAUCAAGTT against Rpa2 | 1.83 |
| GGAUCAGGAAGGAUUCGGATT against Zfp84 | -1.01 |
| CCUCGAUAGGUUAGUGACATT against Fdxacb1 | -0.731 |
| GGCCAUUUCUAUGAAAUUATT against Olfr1016 | -2 (active) |
| GGGAAGAAAGGAUGGGAAATT against Fev | 0.355 |
| GGAGAUAGGAUUGCUUGCATT against Mthfd1l | -2.3 (active) |
| GCAAAGACAAUCUUUAAGGTT against Pde4d | -0.747 |
| GGAUAGAUUUUAGGUAUUGTT against Htr5b | -0.475 |
| CCUUCUAAAUACUGAUUUGTT against Ugt2b38 | 0.699 |
| GCCACAUAAGGUUGUUCCCTT against Gamt | 2.9 (active) |
| GGAUUUUGUUCUUACAGUUTT against Nfia | 2.8 (active) |
| GGAGAAGUUUAGUGAAGAATT against Rmdn2 | -2.48 (active) |
| CCCAGACAUUACAUGGCCUTT against Cldn6 | -0.935 |
| GCCUAUCGUCCAGAUUAUCTT against Senp1 | 0.919 |
| GGAAGAAAAUCUUGAAGCATT against Ddx51 | -0.232 |
| GGACCUACUACGUAAACCATT against Nedd4 | 0.434 |
| GGAUAAAUUUCAAGAUGUGTT against Naip5 | -0.552 |
| GGAGGGUGAAGAGAAUGGUTT against R3hdm2 | 1.14 |

| Sequence | z-score |
| --- | --- |
| GCCAAGGUGCAGAUAAGGUTT against Rhox7a | 2.6 (active) |
| GGCCCAAGGAUCAAUUUAUTT against Zup1 | 0.914 |
| GGCUCCAAGUCUACACAACTT against Dnajc6 | 2.82 (active) |
| GCAGGAAGUAAAAUCUCUUTT against Tmem183a | 0.707 |
| GGGUCUGGUUCUGUAACCATT against Pou4f3 | -1.94 |
| GCAAAUGACUUCCAACAAUTT against Uqcrq | 3.84 (active) |
| GCUAUAAGGCUUAAUAGGGTT against Dleu7 | 1.97 |
| GGCAAUGAGACAAUUGUCATT against Cpe | -0.638 |
| CCAUGGGAUAUGAUUUACATT against Phf11a | 3.49 (active) |
| GGUGUCUGAGUAAUUCUGGTT against Zscan5b | -1.55 |
| GGCCUGUUUUGUACUUUUATT against Polr3gl | 0.149 |
| GGCCUCACAGUGCUUUCUCTT against Olfr1232 | 0.0779 |
| CGAAAGCUAAACUAAAAGATT against Stimate | 0.539 |
| GCCAAAGACUCUUAUAAGUTT against Bnc1 | -0.455 |
| GGAUCGCUUAGUCUCAUGATT against Inip | -0.493 |
| GCAGAUGCUAACAUAUCCATT against Trim32 | -0.902 |
| GGCAUUGUAACCCUUGUAATT against Zscan26 | -0.684 |
| GGCCUCGUCAUUUUACAGGTT against Mcee | 0.098 |
| GGCAGAAAGAUUAUGAGUUTT against Gpr171 | 2.35 (active) |
| GCAUACCAUCUUAUUUUGGTT against Sptlc1 | 0.159 |
| GCCUGUGCCUUUUGAAUUCTT against Brox | -0.0201 |
| GGAAAGCAAUGCAUUACAATT against Zbtb6 | 0.149 |

| Sequence | z-score |
| --- | --- |
| GGUGUUUGAAGAGCUGACATT against Pde6b | -1.85 |
| GCAAGUAGCAUCUCUGAUUTT against Nfs1 | 1.03 |
| GGCCUUUGAUGACAUGUACTT against Bpifb1 | -0.378 |
| GGCCAAGACACCCUUGUUUTT against Zfp524 | -0.376 |
| GGAAGAGAAAACAACAGUUTT against Phactr4 | -1.26 |
| GGAUUAAAUCCGAAAAGCUTT against Tmem51 | -2.36 (active) |
| GGGAUAUCCCAGAACAAGATT against Vps37a | 0.336 |
| GGUGAAUGUGUGGAUUAUCTT against Itih2 | -0.684 |
| GGAUAUAGGUGUGAUCUAGTT against Mxra7 | 0.9 |
| CCAUAUCGAGUACCUCCAATT against Rtn4rl1 | -0.522 |
| GCUGAUUGAACUGAAUGGATT against Slc22a21 | -1.27 |
| CGAUGUGACUAUUUGUUGATT against Snx11 | 0.425 |
| GCCACUCACCUAGCAAAGATT against Fbrsl1 | -1.36 |
| GUAGUUGUUCUGAGAAAUCTT against Krtap19-2 | -0.49 |
| GCAGUUCACGCAGUGGAAGTT against Fam25c | 1.3 |
| GCCUGACUUUAAUGAAGAATT against Slf2 | -1.77 |
| GGCUUUUCUGCCAUUUAUGTT against Sox18 | 0.23 |
| CCUUAUAACUCUUACGUUUTT against Naa50 | -0.169 |
| CGACAUGUAAAACUAUUGUTT against Cd300e | 0.864 |
| CCCGGUUAGCCUUUGAUUGTT against Lamc3 | 0.576 |
| GUUCGGUACAACUUUUCUGTT against Alx4 | 0.326 |
| GGGCCUAUGCUUACAAACGTT against Pkp3 | 2.37 (active) |

| Sequence | z-score |
| --- | --- |
| GGAAACACAAGUUCUAGGUTT against Gpx3 | 0.735 |
| GGAGCAGAAGUCAAUCAGGTT against Myo1b | 0.419 |
| GCCAGACUGGAGGUAAAAUTT against Serpinb10 | -2.24 (active) |
| GCAUAUCCUAAACACUGUUTT against Pqlc3 | -0.966 |
| GGCUUUUAUAGCUAAGGUUTT against Spc25 | -2.18 (active) |
| GGCAUUUAGUAAAACCCUUTT against Rnf144a | -2.43 (active) |
| CCCUGUAAGGUUGAUUGUGTT against Oog3 | 0.535 |
| GGAACAGGCAACAUGAUUGTT against Nlgn3 | 0.376 |
| GGGAUAUCUAAUCAAAACCTT against St8sia5 | -0.131 |
| CGAAUUAUGGCACCGUCAATT against P2rx7 | -0.647 |
| GCAAAACACACUGAUGGUGTT against Stx16 | 0.835 |
| GGAUUCAUAGACUUCAUAGTT against Impdh1 | 0.608 |
| GGUAUUAAGUUCCUGUAAUTT against Ahcyl2 | -1.62 |
| GGAGACUGACAAGAAAAUUTT against Gm16367 | -0.967 |
| GGGCAUUGUUGUUUCUAUUTT against Lhfp | -0.0841 |
| GGUCUGGAAUGGAGAACAGTT against Suox | 2.73 (active) |
| GCUCAACUUACGUUCACUCTT against Vps72 | -2.53 (active) |
| GGUGGUCUUCAAGUCUGACTT against Cdcp2 | 1.95 |
| GGAGAGAAGAAAAAGAAGGTT against Rrbp1 | 0.647 |
| CCCUGCUUGAAUCUCUUCGTT against Tyk2 | -0.191 |
| CGGACACAUGAUUGUCUUCTT against Npas1 | 1.25 |
| GGCUACUGGAGCAAGUUUATT against Apoc3 | 2.48 (active) |

| Sequence | z-score |
| --- | --- |
| GGUUGUCUUGACACCCUACTT against Tnfrsf1b | -2.21 (active) |
| CCAAGCAUUCGAGUAUGUUTT against Ctsj | 1.07 |
| GGACUUCGACAAACUGAAGTT against Zfp532 | 0.547 |
| GCUCCUCCAGAUACAUGCUTT against Tbrg1 | -0.741 |
| GAUCGAAGCCUAAGACCGCTT against Cypt3 | -0.578 |
| GGUAUCCACUGUGCCAACCTT against Ush2a | -0.343 |
| GGAAAAGUGGUGAACGACATT against Tm4sf4 | 0.798 |
| GGUAACAAACUACAUUUGCTT against Pcdhb16 | 2.7 (active) |
| CCAACUCGUGAUUCUAGACTT against Tmed10 | 1.27 |
| GCUUUUCGGAGCUCUAUAUTT against Sipa1 | -2.23 (active) |
| GGUGGAGACACUGAAGGUUTT against Akap1 | 0.314 |
| GGAUCUAUAUCCAGUAGAGTT against Mief2 | 3.38 (active) |
| GCUACAACAAGACAAAGUCTT against Tada1 | 1.84 |
| GCAUGUGACUCCAUAUAAATT against Cldn15 | -0.117 |
| GGAAAGAGCCAUCCUUUGATT against Gnmt | -0.186 |
| GCUUCAAUGAGGAGUAUCUTT against Smpdl3b | -0.617 |
| CCCUAUAAAGAGAAAUUGGTT against Zfp663 | -0.166 |
| CCCACAAAUUAAAGUCCGCTT against Cldn16 | 0.926 |
| GGCGAAUGAAGGUUUCUGGTT against Pex11b | -0.581 |
